Most compounds without a hit are left out; they make up all but 9.9% or so of the library.
KB-V1 MDR tox: KB-V1 MDR subline cytotoxicity; KB-V1 MDR cells viability, CellTiter-Glo, 72 h; AID 1347076; Potency, µM (series often up to 46.1 µM), actives largely listed as cytotoxic; 3.4% of 400,000 active; also: nearly all actives have a fitted effect of over 60% in size
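KB-V1 MDR subline cells in DMEM (phenol-red free, 10% FBS) exposed to compounds in qHTS concentration series for 72 h at 37 degrees C. Viability read by CellTiter-Glo luminescence; concentration-effect curves fitted after normalization and correction.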
SW480 rerep: inducers of DNA re-replication in SW480 colon cancer cells | 1.8% of 340,000 active | SW480 DNA re-replication, Hoechst DNA content imaging, 48 h | Potency, µM (titrated, usually from 46.1 µM), actives largely listed as activators | AID 624297; also: nearly all actives have a fitted effect of over 55% in size
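Readout is total intensity of Hoechst-stained nuclei, excited at 405 nm and collected at 500-530 nm. Compound treatment lasted 48 hr at 37 C in 5% CO2 before staining.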
MCF10A rerep: induces DNA re-replication in MCF 10a normal breast cells | AID 624296 | Potency, µM (top dose mostly 46.1 µM), usual class: activators | 2.9% of 350,000 active | MCF 10A DNA re-replication, Hoechst nuclear intensity, 48 h; also: nearly all actives have a fitted effect of over 50% in size
IL-1B inflam inh: inflammasome signaling inhibition, IL-1 beta readout. THP-1 LPS/ATP IL-1B secretion, AlphaLISA, 16 h; hits give low values. activity change, % at 57.5 µM. 4.7% of 360,000 active. AID 743279; in the data active = activity change below about -50%; inconclusive = mostly about -30% to -49%
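THP-1 cells pretreated 1 hr with compounds (up to 57.5 uM final), then stimulated with LPS (250 ng/mL final) plus ATP (1.25 mM final); secreted IL-1B measured by AlphaLISA after 16 hr, decreased signal indicating inhibition.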
KB-3-1 tox: kills parental KB-3-1 adenocarcinoma cells. KB-3-1 viability, CellTiter-Glo ATP luminescence, 72 h. Potency, µM (top dose mostly 46.1 µM), actives largely listed as cytotoxic. 1.4% of 400,000 active. AID 1347075; also: nearly all actives have a fitted effect of over 60% in size
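Parental KB-3-1 adenocarcinoma cells in phenol-red-free DMEM with 10% FBS were pin-treated with compounds at several concentrations, incubated 72 h at 37 °C, and viability read by CellTiter-Glo luminescence; concentration-effect curves were fitted after normalization.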
Each line names hits and unclear results; the compound was inactive in the other large screens. Unless noted, calls follow the shape of the dose curve; as a rule, active = well fitted curve in the direction sought with a large enough effect; inconclusive = small, poorly fitted or top-dose-only effect, or another doubt; inactive = no such curve, though single readings can be large; an effect the other way counts as inactive or inconclusive.

CN(CCC#N)S(=O)(=O)c1cc2c3c(c1)CCN3C(=O)CC2	none
Cn1c(=O)c2c(nc(CN3CCc4ccccc4C3)n2Cc2ccc(F)cc2)n(C)c1=O	KB-V1 MDR tox 9.2µM, SW480 rerep inconclusive
Cc1ccccc1NC(=O)CCCN1C(=O)C2CC=CCC2C1=O (stereo not given)	none
CCN(CC)CCCNC(=O)c1cn(C)c2ccc(S(=O)(=O)N3CCOCC3)cc2c1=O	none (no result: SW480 rerep, MCF10A rerep, IL-1B inflam inh)
CCOC(=O)c1c(NC(=O)CSc2nc3ccccc3[nH]2)sc2c1CC(C)(C)NC2(C)C	SW480 rerep 16.4µM, MCF10A rerep inconclusive, IL-1B inflam inh -50.5, KB-3-1 tox inconclusive
CCOC(=O)c1c(C)[nH]c(C(=O)CN2C(=O)NC(C)(c3ccc4ccccc4c3)C2=O)c1C (stereo not given)	KB-V1 MDR tox 10µM
O=C(Cn1nnc(-c2ccccc2-n2cnnn2)n1)c1ccccc1	MCF10A rerep 18µM
Cn1c(=O)c(C(=O)NC2CCCCCC2)c(O)c2ccccc21	none
Cc1cc(C)n(-c2nc(NCc3cccnc3)c3c4c(sc3n2)COC(C)(C)C4)n1	KB-V1 MDR tox inconclusive, IL-1B inflam inh inconclusive, KB-3-1 tox inconclusive
COC(=O)CNC(=O)COC(=O)/C=C/c1cccs1	IL-1B inflam inh inconclusive
CCSC1(SCC)N=C(N)C2(C#N)C(c3ccc(F)cc3)C12C#N (stereo not given)	KB-V1 MDR tox inconclusive, MCF10A rerep inconclusive, IL-1B inflam inh -109, KB-3-1 tox inconclusive
O=C1COc2ccccc2N1Cc1ccc(Cl)cc1	none
CCN(CC)S(=O)(=O)c1cc(NC(=O)C(C)OC(=O)c2[nH]c(C)c(C(C)=O)c2C)ccc1C (stereo not given)	KB-V1 MDR tox 21µM, MCF10A rerep inconclusive, KB-3-1 tox inconclusive
O=C(Nc1cccc(F)c1)c1cc(S(=O)(=O)NCCC2=CCCCC2)ccc1F	MCF10A rerep inconclusive, IL-1B inflam inh -61, KB-3-1 tox inconclusive
COc1cccc(CN(C)C(=O)Cc2c[nH]c3ccccc23)c1OC	KB-V1 MDR tox inconclusive, MCF10A rerep inconclusive
N#Cc1c(N)n(CCNC(=O)c2ccc(Cl)cc2)c2nc3ccccc3nc12	SW480 rerep inconclusive, MCF10A rerep 18µM, IL-1B inflam inh -58
COc1ccc(Oc2c(Cl)cnn(-c3ccc(Cl)c(Cl)c3)c2=O)cc1	KB-V1 MDR tox inconclusive, SW480 rerep inconclusive, MCF10A rerep inconclusive, IL-1B inflam inh -113, KB-3-1 tox inconclusive
Cc1cc(C)c(C(=O)c2ccccc2C(=O)O)c(C)c1	none (no result: SW480 rerep, MCF10A rerep)
Cc1ccc(C(=O)NCCn2c(N)c(C#N)c3nc4ccccc4nc32)cc1	SW480 rerep 21µM, MCF10A rerep inconclusive, KB-3-1 tox inconclusive
Cc1sc2ncnc(Nc3ccccc3)c2c1C	none
CC1=C(C(=O)N2CCCCCC2)CC(CC(=O)NCCCCc2ccccc2)C(=O)N1Cc1ccccc1 (stereo not given)	none (no result: SW480 rerep, MCF10A rerep)
COc1cc(C(=O)NCCCN(C)C)ccc1OCC(=O)Nc1cccc(C(F)(F)F)c1	SW480 rerep inconclusive, MCF10A rerep inconclusive, IL-1B inflam inh -53.2
Nc1cc(C(=O)OCC(=O)NNC(=O)c2cccs2)ccc1Cl	KB-V1 MDR tox inconclusive, MCF10A rerep inconclusive
N=c1c(S(=O)(=O)c2ccc(Cl)cc2)cc2c(=O)n3ccccc3nc2n1Cc1ccco1	SW480 rerep 5.2µM, MCF10A rerep inconclusive, KB-3-1 tox inconclusive
CC(=O)C1=C(O)C2(C)c3c(O)c(C)c(O)c(C(C)=O)c3OC2CC1=O (stereo not given)	KB-V1 MDR tox 16µM (no result: SW480 rerep, MCF10A rerep)
CCN1CCN(C(=O)c2ccc(CNS(=O)(=O)c3cccc(OC)c3)cc2)CC1	none (no result: KB-V1 MDR tox, KB-3-1 tox)
CCOC(=O)C1(CCC(=O)OCc2ccccc2)CCCCC1=O (stereo not given)	none
Cc1nc(-c2ccccn2)sc1C(=O)Nc1ccc(F)cc1F	KB-V1 MDR tox 10µM
COc1ccccc1-c1ccc(SCc2ccccc2F)nn1	KB-V1 MDR tox inconclusive, IL-1B inflam inh -60
CC(=O)Nc1cccc(NC(=O)C(=O)c2cn(CC(=O)N3CCCC3)c3ccccc23)c1	none (no result: SW480 rerep, MCF10A rerep)
COc1ccc(N2C3=C(CC4=C2CCCC4=O)C(=O)CCC3)cc1	IL-1B inflam inh -94
Cc1cnc2ccc(I)cc2c1/C=C/c1ccc(N(C)C)cc1	KB-V1 MDR tox inconclusive, KB-3-1 tox 12µM (no result: SW480 rerep, MCF10A rerep, IL-1B inflam inh)
CC1CCN(CC(=O)Nc2cccc(C(=O)Nc3cccc(C(F)(F)F)c3)c2)CC1	SW480 rerep inconclusive, MCF10A rerep inconclusive, IL-1B inflam inh -75, KB-3-1 tox inconclusive
O=C(NC12CC3CC(CC(C3)C1)C2)C1CCCN1C(=O)Nc1ccccc1 (stereo not given)	none
Cc1ccc(-c2c(C(=O)NCc3ccccc3)oc(=O)c3ccccc23)cc1	KB-V1 MDR tox inconclusive
CC(C)COc1cccc(C(=O)Nc2cc(S(=O)(=O)N3CCOCC3)ccc2N2CCCC2)c1	KB-V1 MDR tox 18µM (no result: IL-1B inflam inh)
CCOC(=O)C1=C(C)NC(SC)=NC1c1ccc(OC)cc1 (stereo not given)	IL-1B inflam inh -50
COc1ccccc1-c1nnc2sc(-c3ccc(N(C)C)cc3)nn12	KB-V1 MDR tox 0.058µM, SW480 rerep inconclusive, MCF10A rerep inconclusive, KB-3-1 tox 0.29µM
CCn1c2ccc(C)cc2c2nnc(NN)nc21	KB-V1 MDR tox inconclusive, SW480 rerep inconclusive, MCF10A rerep inconclusive
CC(=O)c1ccc2c(c1)N(CCCN1CCC(CCO)CC1)c1ccccc1S2	KB-V1 MDR tox inconclusive
O=C(N/N=C/c1ccc([N+](=O)[O-])cc1)c1cc(C2CC2)nc2ccccc12	SW480 rerep inconclusive, MCF10A rerep inconclusive, KB-3-1 tox inconclusive
O=S(=O)(c1ccccc1Br)N(CC(O)COCc1ccccc1)C1CC1 (stereo not given)	none
CN(C)CCCN1C(=O)c2cccc3c([N+](=O)[O-])ccc(c23)C1=O	KB-V1 MDR tox inconclusive, SW480 rerep 5.8µM, MCF10A rerep 5.8µM, IL-1B inflam inh -51.1, KB-3-1 tox 23.1µM
COc1cc(-c2nnc(-c3ccccc3)o2)cc(OC)c1OC	KB-V1 MDR tox 9.2µM, IL-1B inflam inh inconclusive
O=C(OCC(=O)c1c[nH]c2ccccc12)c1ccco1	none
NC(=O)C1(c2ccccc2)OC1c1ccccc1 (stereo not given)	none
O=[N+]([O-])c1cnc(Sc2ccncn2)c([N+](=O)[O-])c1	IL-1B inflam inh inconclusive, KB-3-1 tox inconclusive (no result: SW480 rerep, MCF10A rerep)
O=C1CCc2ccccc2O1	none
C=CC[C@@H](CC(=O)N(CCO)Cc1ccccc1)C(=O)N[C@H](COC(=O)[C@H](CC=C)CC(=O)OC(C)(C)C)Cc1c[nH]c2ccccc12	MCF10A rerep inconclusive, IL-1B inflam inh -59
Cc1cccc(C2C=C(c3ccc(C)c(C)c3)Nc3nnnn32)c1 (stereo not given)	KB-V1 MDR tox inconclusive, KB-3-1 tox 21µM (no result: SW480 rerep, MCF10A rerep, IL-1B inflam inh)
O=C(Nc1cccnc1)c1sc(Nc2ccccc2)nc1-c1ccccc1	KB-V1 MDR tox 15µM, MCF10A rerep 16µM, KB-3-1 tox inconclusive
CCN1CCCC1CNC(=O)c1cc(COc2ccc(C)c(C)c2)on1 (stereo not given)	SW480 rerep inconclusive, MCF10A rerep inconclusive
C#CC(C)(CC)NC(=O)Cn1nnc(-c2ccc(OCc3ccccc3F)cc2)n1 (stereo not given)	none (no result: SW480 rerep, MCF10A rerep, IL-1B inflam inh)
CN1CCN(S(=O)(=O)c2ccc(NC(=O)c3ccc(Br)s3)cc2)CC1	SW480 rerep inconclusive, MCF10A rerep 14.6µM
O=C(CCl)NCCN1C(=O)S/C(=C\c2cccnc2)C1=O	SW480 rerep inconclusive, MCF10A rerep inconclusive, IL-1B inflam inh -70, KB-3-1 tox inconclusive
COc1cc(NC(=O)CNC(=O)Cn2cnc3sc(C)c(C)c3c2=O)cc(OC)c1OC	none (no result: SW480 rerep, MCF10A rerep)
O=C(/C=C/c1ccco1)Nc1ccc(Oc2ccc(Cl)cc2)cc1	KB-V1 MDR tox inconclusive, SW480 rerep inconclusive, MCF10A rerep 4.6µM, KB-3-1 tox 5.8µM
COc1cc(/C=C/C(=O)NCc2ccccn2)cc(OC)c1OC	none

Assay outcomes (PubChem BioAssay)
